From PubChem BioAssay AID2685 (National Center for Advancing Translational Sciences (NCATS), 2010)
Among all 320,000 compounds or so, about 2,100 (0.66%) were called active. Inconclusive results (about 53%) are left out. Calls follow the shape of the dose curve; as a rule, active = well fitted inhibition curve with a large enough effect in the signal ratio, with a control signal flat (not every such curve was filed as active); inconclusive = small, poorly fitted or top-dose-only effect, or effect the other way, or a change in a side signal; inactive = flat fitted curve, though single readings scatter; the % refers to the signal ratio. For the sample, actives were picked, then their nearest neighbours and some compounds at random.

Assay: qHTS Assay for Lipid Storage Modulators in Drosophila S3 Cells;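 as to cell number change: cells counted by Cell Tracker Red CMTPX staining in the red channel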; as to lipid storage change, negative = inhibition: % is scaled to controls: 0 for no effect and ±100 for the full control effect
Conditions: BODIPY lipid droplet fluorescence, 18-24 h, cells fed with added oleic acid; cell number change: measured here: cell count max response; series mostly up to 46.1 µM
Procedure, shortened: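 Drosophila S3 cells got compounds at several concentrations plus oleic acid (400 uM solution). Laser-scanning cytometry with 488 nm excitation read lipid droplets at 500-530 nm and cells at 575-640 nm. Percent activity was relative to 20 uM Triacsin C.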
Potency is read from the fitted curve at half-maximal effect.

SMILES	Potency	cell number change [%]	lipid storage change, negative = inhibition
O=C(N/N=C/c1ccco1)c1cc(C2CC2)nc2ccccc12	inactive	-1.9	
CC(=O)Nc1ccc(SCC(=O)c2c(N)n(Cc3ccccc3)c(=O)n(C)c2=O)cc1	inactive	14.5	
COc1ccc(OC)c(S(=O)(=O)N2CCN(c3ccccn3)CC2)c1	inactive	-24	
CCOC(=O)c1ccc(NC(=O)c2nc[nH]c2C(=O)N[C@@H](Cc2ccccc2)C(=O)OC(C)(C)C)cc1	18.4 µM (active)	-20.1	
CCOC(=O)CNC(=O)CSc1ncnc2c1cnn2-c1ccc(C)cc1	inactive	-17	
CCc1ccc(-c2cc(C)no2)cc1S(=O)(=O)N1CC(=O)Nc2ccccc21	4.11 µM (active)	-17.1	
CC1CCCCC1NC(=O)c1ccc(S(=O)(=O)NCC2CCCO2)cc1 (stereo unspecified)	inactive	3.19	
CC(C)(C)Cc1nnc(NS(=O)(=O)c2ccc(F)cc2)s1	0.0517 µM (active)	-2.36	
CCC(C)(C)NC(=O)CN(Cc1ccc2c(c1)OCO2)C(=O)CCC(=O)Nc1ccccn1	inactive		
Cc1c(OCC(=O)NCCCN2CCOCC2)ccc2c3c(c(=O)oc12)CCC3	inactive	-21.2	
CC1(C)Cc2c(c(-c3ccccc3)nc3sc4c(=O)[nH]c(=S)[nH]c4c23)CO1	inactive		
COc1ccc(-n2nc(C(=O)NCC(=O)N3CCN(Cc4ccccc4)CC3)c3ccccc3c2=O)c(OC)c1	inactive	10.3	
CCOC(=O)C1=C(C)N(C)C(=O)NC1c1cccc(O)c1 (stereo unspecified)	inactive		
CCCNc1c(NS(=O)(=O)c2ccc(C)c(C)c2)c(=O)oc2ccccc12	0.291 µM (active)	-4.13	
Cc1cc(C)c(OCC(=O)Nc2nc(-c3ccccn3)cs2)c(C)c1	inactive	1.77	
Cc1ccc(N(CC(O)CN2CCCCC2)S(=O)(=O)c2ccccc2)cc1 (stereo unspecified)	inactive	-15.7	
Cc1cc(-c2ccc(C)c(S(=O)(=O)N3CCN(c4ccccn4)CC3)c2)on1	inactive	-26.7	
COc1cccc(CNC(=O)C(=O)NCCC2CCCCN2S(=O)(=O)c2ccccc2)c1 (stereo unspecified)	inactive	-8.33	
CCOCCCNC(=O)C(Cc1ccccc1)NC(=O)c1ccco1 (stereo unspecified)	13 µM (active)	-1.42	
Cc1ccc(NC2CCCN(C(=O)CN3C(=O)c4ccccc4C3=O)C2)cc1C (stereo unspecified)	inactive	5.05	
CCOC(=O)c1cnc2c(OC)cccc2c1Oc1ccccc1	inactive	0.518	
COc1cccc(NC(=O)C(=O)NCCC2CCCCN2S(=O)(=O)c2cccs2)c1 (stereo unspecified)			-10.7% [at 0.0737 µM] (inactive)
O=S(=O)(c1ccc(Oc2ccccc2)cc1)N1CCOCC1	inactive		
CCC(C)(C)n1nnnc1C(c1ccccc1)N1CCN(C2CCCC2)CC1 (stereo unspecified)	inactive	-10.2	
COc1cccc(-c2ccc(C#N)c(OC(=O)c3c(Cl)cccc3Cl)n2)c1	inactive	-22.9	

SMILES	Potency	cell number change [%]	lipid storage change, negative = inhibition
CC1=C(C(=O)OC(C)(C)C)C(c2cccs2)NC(=O)N1 (stereo unspecified)	inactive	16.7	
COc1cc(NC(=O)C2CC(c3c(F)cccc3Cl)=NO2)c(OC)cc1Cl (stereo unspecified)	inactive	-7.33	
Cc1ccccc1N=C1N=C(N)c2ccccc21	inactive	4.71	
COc1ccc(NC(=O)c2cc(Cl)ccc2Cl)c([N+](=O)[O-])c1	inactive	-6.66	
CCc1ncc(CN2CCCC(C(=O)Nc3cccc(-c4ccc(F)cc4)c3)C2)cn1 (stereo unspecified)	20.6 µM (active)	-24.6	
O=[N+]([O-])c1ccc(S(=O)(=O)NCCc2ccncc2)cc1	inactive	17.1	
NC(=O)c1cc(S(=O)(=O)N2CCN(c3cccc(Cl)c3)CC2)cs1	inactive	14.3	
COc1ccc([N+](=O)[O-])cc1NC(=O)c1cccs1	inactive		
CC(C)(C)NC(=O)Cn1ccc(=N)c2ccccc21	inactive	-1.29	
CCCCCn1c(=O)[nH]c2cc(C(=O)N3CCN(c4ccccc4F)CC3)ccc2c1=O	inactive	0.806	
COc1ccc(CC(=O)Nc2ccccc2C(=O)NCCc2ccccc2)cc1	inactive	7.51	
CCc1ccc(NS(=O)(=O)c2cccs2)cc1	inactive		
Cc1ccc(N(Cc2cc3cc(C)ccc3[nH]c2=O)S(=O)(=O)c2ccccc2)cc1	inactive	-3.48	
COc1cccc2cc(C(=O)Oc3ccccc3)c(=O)oc12	inactive	-11.3	
Cn1c2ccccc2c(=O)c2cc(C#Cc3ccccn3)ccc21	inactive	-13.6	
O=S(=O)(NCc1ccccc1)c1ccc(Cl)cc1	inactive	-16.1	
O=S(=O)(NCc1ccccn1)C(F)(F)F	inactive	15.5	
COc1ccc(OC)c(Nc2nc3nonc3nc2N2CCCC(C)C2)c1 (stereo unspecified)	inactive	7.7	
CSc1ccc(CCNC(=O)CN2C(=O)CCSc3ccccc32)cc1	inactive	2.42	
O=C(O)c1cc([N+](=O)[O-])ccc1N1CCC(Cc2ccccc2)CC1	inactive	4.05	
CCS(=O)(=O)c1ncc(Cl)c(C(=O)Nc2ccc(S(=O)(=O)N3CCC(C)CC3)cc2)n1	1.3 µM (active)	-22.6	
O=C(O)CN1C(=O)NC2(CCCc3ccccc32)C1=O (stereo unspecified)	inactive	8.55	
Cn1nccc1C(=O)N/N=C/c1c(O)ccc2ccccc12	14.6 µM (active)	-2.67	
O=C(NCc1ccncc1)C1CCN(S(=O)(=O)c2ccc(F)cc2)CC1	inactive	1.32	
COc1ccc(C)cc1NS(=O)(=O)c1ccc2c(c1)N(C(C)=O)CCO2	inactive	6.45	

SMILES	Potency	cell number change [%]	lipid storage change, negative = inhibition
CCOC(=O)C1CCCCN1Cc1cccc(Oc2ccccc2)c1 (stereo unspecified)	inactive	-1.04	
COc1ccc(OCCn2ccnc2)cc1	inactive	-2.55	
O=C(NNC(=O)C1CC1)c1cc(Cl)nc2ccccc12	inactive	13.7	
Cc1ccc(S(=O)(=O)N2CCCN(S(=O)(=O)c3ccc(C)cc3)CC2)cc1	inactive	-15.5	
COc1ccccc1C1(CC(=O)O)CCOC(C(C)C)C1 (stereo unspecified)	inactive	-4.59	
CCCn1c(C)cc(C(=O)COc2ccc(S(=O)(=O)N(CC)CC)cc2[N+](=O)[O-])c1C	25.9 µM (active)	-12.5	
COC(=O)/C(C#N)=C\c1c(OC)[nH]c2ccccc12	inactive	-7.03	
CCc1ccc(CN(C)C(=O)c2cc(COc3cccc4cnccc34)on2)cc1	inactive	14.5	
COc1ccc(NS(=O)(=O)c2cc(NC(=O)COc3ccccc3F)ccc2OC)cc1	1.64 µM (active)	-1.34	
Cc1ccc(C(=O)Nc2cc3c(cc2N2CCCCC2)n(C)c(=O)n3C)cc1	inactive	-8.73	
COc1ccc(/C=N/NC(=O)c2cccc(Br)c2)cc1CSc1ccccn1	inactive	25.3	
CC(C)NC(=O)C(=O)Nc1cc2c3c(c1)CCC(=O)N3CCC2	11.6 µM (active)	-25.7	
CCOC(=O)CSc1ncnc2c1cnn2-c1ccccc1	inactive	-3.98	
Cc1cc(C)cc(-n2c(C)cc(/C=N/NC(=O)c3ccncc3)c2C)c1	inactive	-4.41	
CN(C(=O)CSc1nc2sc3c(c2c(=O)n1C)CCC3)C1CCS(=O)(=O)C1 (stereo unspecified)	inactive	-5.19	
O=[N+]([O-])c1cccc(S(=O)(=O)NCc2ccncc2)c1	10.3 µM (active)	-3.97	
COc1ccccc1CN1CCN(C(CC(C)C)c2nnnn2Cc2cccs2)CC1 (stereo unspecified)	inactive		
CCN(Cc1ccncc1)C(=O)CSc1ccc2ccccc2c1	inactive		
COc1ccc(-n2nc(C(=O)NCC(=O)N3CCN(Cc4ccccc4)CC3)c3ccccc3c2=O)cc1	0.651 µM (active)	5.41	
CCC1CCCCN1C(=O)CSc1nnc(CNC(=O)c2cc(OC)c(OC)c(OC)c2)o1 (stereo unspecified)	inactive		
Cc1ccc(NC(=S)N(CCN2CCOCC2)Cc2ccccc2F)cc1	inactive	-12.7	
O=C(CNc1cccc(S(=O)(=O)N2CCOCC2)c1)Nc1ccccc1F	inactive	4.62	
COC(=O)c1ccc(CSc2nc3ccccc3c(=O)n2N)cc1	inactive	-1.8	
O=C(COC(=O)CC12CC3CC(CC(Br)(C3)C1)C2)NC(=O)NCc1ccco1	inactive	-9.1	
CC1(C)OC(=O)CC1C(=O)NCc1ccccc1 (stereo unspecified)	1.84 µM (active)	7.5	

SMILES	Potency	cell number change [%]	lipid storage change, negative = inhibition
CC(C)CNC(=O)CSc1nnc(-c2ccccn2)n1Cc1ccccc1	inactive	-1.23	
O=[N+]([O-])c1cccc(/C=N/Nc2nc(NCc3ccccc3)nc(N3CCOCC3)n2)c1O	inactive	0.539	
Cc1ccccc1C(=O)Nc1nnc(SCC(=O)NCc2ccco2)s1	inactive	-7.23	
CCn1c(=O)c2ccccc2n(CC(=O)NCCC2=CCCCC2)c1=O	inactive	25.4	
CC1CCN(Cc2nnnn2-c2ccc(Cl)cc2)CC1	13 µM (active)	-6.07	
O=C(Nc1cccc(Br)c1)c1ccc(CSc2ccccc2)cc1	inactive	-13.3	
COc1cc2c(cc1OC)C1Cc3ccc(OC)c(OC)c3C[N+]1([O-])CC2 (stereo unspecified)	inactive	8.62	
CCCn1c(/C=N/Nc2nc3ccccc3[nH]2)nc2ccccc21	13 µM (active)	-13.7	
Cc1ccc(C(=O)NCc2cccnc2)o1	inactive	-7.92	
CCCSc1ccc([C@@H]2[C@H]3C(=O)N(CC)C(=O)[C@H]3[C@]3(C(=O)OC)CCCN23)cc1OC	inactive	11.7	
Cc1cc(NS(=O)(=O)c2ccc(NC(=O)COc3ccc(Br)cc3)cc2)nc(C)n1	18.4 µM (active)		
O=C(CN1CCOC1=O)N1CCCC(N2CCN(c3cccc(C(F)(F)F)c3)CC2)C1 (stereo unspecified)	inactive	-10.2	
CCN1CCN(Cc2c(C(=O)N/N=C(\C)c3ccc(Cl)c(Cl)c3)nnn2-c2nonc2N)CC1	inactive	-0.855	
CC1CN(C(=O)c2cccc(C(=O)N3CC(C)OC(C)C3)c2)CC(C)O1 (stereo unspecified)	18.4 µM (active)	7.82	
Nc1c(Cl)cc(C2=NCCn3nc4cc([N+](=O)[O-])ccc4c32)cc1Cl	5.17 µM (active)	13.3	
COc1ccc(Cl)cc1NC(=O)COC(=O)c1c(-c2ccccc2)noc1C	inactive	-24.6	
CN1C(=O)c2cccc(NC(=O)CCc3ccccc3)c2C1=O	inactive	-9.83	
O=C1CC(c2ccccc2)CC(=NCCO)/C1=C(\O)CCCN1C(=O)c2ccccc2C1=O (stereo unspecified)	inactive	-9.46	
CCOc1ccc(N(CC(=O)NC2CC3CCC2C3)S(=O)(=O)c2ccccc2)cc1 (stereo unspecified)	inactive	16.1	
Cc1cccn2c(=O)c3cc(C(N)=S)c(=N)n(CCCN4CCOCC4)c3nc12	inactive		
COc1ccc(C2CC(c3ccccc3)=NN2C(=O)CSc2ncccn2)cc1 (stereo unspecified)	18.4 µM (active)	-10.6	
CC(C)(C)C(=O)c1sc2nc(-c3cccs3)cc(C(F)(F)F)c2c1N	inactive	-8.91	
O=C(Nc1ccccc1Cl)Nc1ccccc1Cl	inactive	-0.979	
Cc1nn(Cc2ccccc2Cl)c(C)c1NC(=O)CCCn1nc(C)c([N+](=O)[O-])c1C	inactive	-4.35	
